Shown are actives, neighbours in structure and some others; about 2.5% of the full set was active somewhere.
ASK1 primary – human ASK1 kinase inhibition, primary screen; Q99683; AlphaScreen MKK6 phosphorylation by ASK1, luminescence; inhibition, % at 7.44 µM; 0.99% of 22,000 active; AID 1159602; in the data active = inhibition above about 35%
ULK1 inh – blocks human autophagy kinase ULK1; O75385; AlphaScreen Atg13 phosphorylation by ULK1, luminescence; inhibition, % at 5.96 µM; 1.9% of 30,000 active; in the data active = inhibition above about 43%
Target sequence (O75385 whole entry, looked up): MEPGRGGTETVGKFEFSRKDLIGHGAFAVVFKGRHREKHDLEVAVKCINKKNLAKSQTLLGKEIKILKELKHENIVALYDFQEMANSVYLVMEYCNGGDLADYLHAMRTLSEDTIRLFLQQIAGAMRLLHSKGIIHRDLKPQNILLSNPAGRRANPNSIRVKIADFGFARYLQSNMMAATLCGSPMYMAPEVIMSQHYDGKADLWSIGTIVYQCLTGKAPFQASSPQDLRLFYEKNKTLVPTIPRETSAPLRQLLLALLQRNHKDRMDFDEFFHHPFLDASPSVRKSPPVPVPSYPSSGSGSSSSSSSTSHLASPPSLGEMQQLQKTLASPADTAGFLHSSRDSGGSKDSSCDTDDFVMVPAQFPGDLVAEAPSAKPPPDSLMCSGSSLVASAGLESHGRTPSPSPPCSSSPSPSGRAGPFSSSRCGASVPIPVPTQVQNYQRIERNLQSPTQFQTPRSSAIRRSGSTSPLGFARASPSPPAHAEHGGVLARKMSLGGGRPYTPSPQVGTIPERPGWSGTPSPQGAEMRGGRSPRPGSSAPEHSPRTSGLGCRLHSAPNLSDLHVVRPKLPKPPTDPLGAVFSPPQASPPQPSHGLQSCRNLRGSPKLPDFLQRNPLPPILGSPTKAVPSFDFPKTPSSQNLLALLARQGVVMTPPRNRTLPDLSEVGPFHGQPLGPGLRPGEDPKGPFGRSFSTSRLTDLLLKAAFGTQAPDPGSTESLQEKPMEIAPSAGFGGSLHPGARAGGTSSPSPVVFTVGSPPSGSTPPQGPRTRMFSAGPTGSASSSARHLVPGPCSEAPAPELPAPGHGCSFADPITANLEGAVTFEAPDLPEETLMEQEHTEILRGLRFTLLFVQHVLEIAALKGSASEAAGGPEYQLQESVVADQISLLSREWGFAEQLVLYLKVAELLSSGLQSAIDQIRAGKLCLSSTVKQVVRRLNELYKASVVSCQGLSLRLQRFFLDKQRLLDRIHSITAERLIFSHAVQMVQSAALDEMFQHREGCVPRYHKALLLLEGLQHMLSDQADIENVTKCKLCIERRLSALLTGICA
Hits are given with their value.

Results for Cc1cncc2cccc(S(=O)(=O)N3CCCN(C(=O)CN)C[C@@H]3C)c12 ?
ASK1 primary: inactive; ULK1 inh: 67

How did CCCCCCCCCCCCCCCC[N+](C)(C)Cc1ccccc1 do in these assays?
ULK1 inh: 48

Results for Cc1cccc(Nc2ccc3c(cnn3-c3cccc(C(=O)NCCN4CCN(C)CC4)c3)c2)c1Cl ?
ASK1 primary: inactive; ULK1 inh: inactive

How did CC(C)N(CCNC(=O)C1CCN(c2ccc(N3CCCC3CO)nn2)CC1)C(C)C (stereo not drawn) do in these assays?
ASK1 primary: inactive; ULK1 inh: 56

How did CC(=O)Nc1ccc(Nc2cc(Nc3ccncn3)nc(N)n2)cc1 do in these assays?
ASK1 primary: inactive; ULK1 inh: inactive

Results for O=C1c2c(O)cccc2C(C2OC(CO)[C@@H](O)[C@H](O)[C@H]2O)c2cc(CO)cc(O)c21 (stereo partly drawn) ?
ULK1 inh: inactive

What do the screens show for `CC(CNc1nccc(Nc2ccncn2)n1)c1cccs1` (stereo not drawn)?
ASK1 primary: inactive; ULK1 inh: 44

What do the screens show for `Cc1cnc(Nc2ccc(N3CCOCC3)cc2)nc1NCc1cccnc1`?
ASK1 primary: inactive; ULK1 inh: inactive

Results for O=c1[nH]ccc2c(S(=O)(=O)N3CCCNCC3)cccc12 ?
ASK1 primary: inactive; ULK1 inh: 46

Results for COc1ccc(CCn2cnc3ccc(-c4cn[nH]c4)cc3c2=O)cc1 ?
ASK1 primary: inactive; ULK1 inh: inactive

Results for O=C(Cc1cn(-c2ccc(N3CCOCC3)nn2)c2ccccc12)NC1CCN(Cc2ccccc2)CC1 ?
ASK1 primary: inactive; ULK1 inh: inactive

How did O=C(Cc1ccsc1)Nc1cnn(-c2cccc(C(=O)Nc3ccc(N4CCOCC4)cc3)c2)c1 do in these assays?
ASK1 primary: inactive; ULK1 inh: inactive

Results for FC(F)(F)c1cccc(CNc2ncnc3nc(-c4ccc(N5CCOCC5)nc4)[nH]c23)c1 ?
ASK1 primary: inactive; ULK1 inh: inactive

How did O=C(Nc1ccc(N2CCOCC2)cc1)C1CCN(c2ccc(Nc3ccc4ncccc4c3)nn2)CC1 do in these assays?
ASK1 primary: inactive; ULK1 inh: 49

How did Nc1c(N=Nc2ccc(-c3ccc(N=Nc4cc(S(=O)(=O)O)c5ccccc5c4N)cc3)cc2)cc(S(=O)(=O)O)c2ccccc12 do in these assays?
ULK1 inh: 56

Results for COc1ccc(Nc2ncc(-c3ccc(C)cc3)cn2)cc1 ?
ULK1 inh: inactive

What do the screens show for `CNC(=O)c1cc(F)ccc1Nc1cc(Nc2ccc(NC(C)=O)cc2)ncc1C(F)(F)F`?
ASK1 primary: inactive; ULK1 inh: 79

What do the screens show for `O=C(Nc1ccc(-c2cn[nH]c2)cc1)C1COc2ccccc2O1` (stereo not drawn)?
ASK1 primary: inactive; ULK1 inh: inactive

How did O=C(Nc1cnn(-c2cccc(C(=O)Nc3ccc(N4CCOCC4)cc3)c2)c1)Nc1ccccc1Cl do in these assays?
ASK1 primary: inactive; ULK1 inh: inactive

What do the screens show for `COc1cccc(CNC(=O)c2cc3c(-c4cn[nH]c4)cccn3n2)c1`?
ASK1 primary: inactive; ULK1 inh: inactive

How did Cc1nc(Nc2ncccn2)cc(-c2cccc(C(F)(F)F)c2)n1 do in these assays?
ULK1 inh: inactive

What do the screens show for `O=C(Nc1ccc(N2CCOCC2)cc1)C1CCN(c2ccc(Nc3ccc(N4CCOCC4)cc3)nn2)CC1`?
ASK1 primary: inactive; ULK1 inh: inactive

Results for CC(=O)Nc1ccc(NC(=O)c2cccc(Nc3ccc(N4CCOCC4)cc3)n2)cc1 ?
ASK1 primary: inactive; ULK1 inh: inactive

What do the screens show for `Cc1cnc(Nc2ccccc2)nc1NCCOc1ccccc1`?
ASK1 primary: inactive; ULK1 inh: inactive

What do the screens show for `Nc1nc(NCCN2CCOCC2)cc(N2CCC(N3CCOCC3)CC2)n1`?
ASK1 primary: inactive; ULK1 inh: inactive

Results for O=C(NC1CC1)c1ccc(-c2cc(C(=O)NC3CC3)ccn2)cc1 ?
ASK1 primary: inactive; ULK1 inh: inactive

Results for CC(C)n1cnc2c(Nc3ccccc3)nc(NCCCN3CCCC3=O)nc21 ?
ASK1 primary: inactive; ULK1 inh: inactive

Results for O=S(=O)(NCc1ccccc1)c1ccc(-c2ncnc3[nH]ccc23)cc1 ?
ASK1 primary: inactive; ULK1 inh: 45

What do the screens show for `CNC(=O)c1ccccc1Nc1cc(NC(=O)Cc2ccc(N)cc2)ncc1C(F)(F)F`?
ASK1 primary: inactive; ULK1 inh: 68

What do the screens show for `Cc1cnc(Nc2ccc(N3CCOCC3)cc2)nc1Nc1ccccc1`?
ASK1 primary: inactive; ULK1 inh: inactive

Results for O=C(NCc1cccnc1)c1cccc(Nc2ccc(-n3ccnc3)cc2)n1 ?
ASK1 primary: inactive; ULK1 inh: inactive

Results for C=C1c2c(Cl)ccc(O)c2C(O)=C2C(=O)[C@]3(O)C(O)=C(C(N)=O)C(=O)[C@@H](N(C)C)[C@@H]3[C@@H](O)[C@H]12 ?
ULK1 inh: 72

Results for O=C(Nc1ccc2[nH]ncc2c1)[C@@H]1C[C@H](O)CN1C(=O)c1ccc(Cl)cc1 ?
ASK1 primary: inactive; ULK1 inh: inactive

How did Cc1cc(-c2ccc(N=Nc3c(S(=O)(=O)O)cc4cc(S(=O)(=O)O)cc(N)c4c3O)c(C)c2)ccc1N=Nc1c(S(=O)(=O)O)cc2cc(S(=O)(=O)O)cc(N)c2c1O do in these assays?
ULK1 inh: 81

How did Brc1ccccc1NCn1nnc2ccccc21 do in these assays?
ULK1 inh: inactive

What do the screens show for `CC(C)N(CCNC(=O)c1ccnc(-c2ccc(C(=O)N3CCN(C)CC3)cc2)c1)C(C)C`?
ASK1 primary: inactive; ULK1 inh: inactive

What do the screens show for `CCNc1cc(C(=O)NCCc2ccc(O)cc2)c2ccccc2n1`?
ASK1 primary: inactive; ULK1 inh: inactive

How did O=C(NCCN1CCOCC1)c1cccc(-c2csc3ccccc23)n1 do in these assays?
ASK1 primary: inactive; ULK1 inh: inactive

Results for CCN(CC)CCNC(=O)c1ccc(Nc2cc(Nc3ccccc3C(=O)NC)c(C(F)(F)F)cn2)c(OC)c1 ?
ASK1 primary: inactive; ULK1 inh: 90

How did O=C(Nc1ccncc1-c1ccc([N+](=O)[O-])cc1)C1COc2ccccc2O1 (stereo not drawn) do in these assays?
ASK1 primary: inactive; ULK1 inh: inactive

What do the screens show for `CCCNc1nc(Nc2nc3ccccc3n2C)nc2c1ncn2C1CCCCC1`?
ASK1 primary: inactive; ULK1 inh: inactive

How did COc1ccc(-c2nc(C)cc(Nc3ccc(N4CCOCC4)cc3)n2)cn1 do in these assays?
ASK1 primary: inactive; ULK1 inh: inactive

What do the screens show for `O=C(c1cc2nc(-c3ccco3)cc(C(F)(F)F)n2n1)N1CCCCC1`?
ULK1 inh: inactive

Results for CCNc1nc(NCc2cccnc2)c2ncn(CCN3CCCC3=O)c2n1 ?
ASK1 primary: inactive; ULK1 inh: inactive

Results for CCCNc1nc(Nc2ccc3ncccc3c2)nc2c1ncn2-c1ccsc1 ?
ASK1 primary: inactive; ULK1 inh: inactive

How did CNC(=O)c1ccccc1Nc1cc(Nc2ncccc2C)ncc1C(F)(F)F do in these assays?
ASK1 primary: inactive; ULK1 inh: 62

Results for COc1cc(N2CCOCC2)ccc1Nc1cc(Nc2ccccc2-c2ncco2)c(C(F)(F)F)cn1 ?
ASK1 primary: inactive; ULK1 inh: inactive

Results for O=C(Nc1ccc(N2CCOCC2)cc1)c1cccc(Nc2ccc(N3CCOCC3)cc2)n1 ?
ASK1 primary: inactive; ULK1 inh: 48

What do the screens show for `CCOC(=O)c1ccccc1O`?
ULK1 inh: 54

Results for CC(=O)Nc1ccc(Nc2nc(Nc3ccncn3)nc3c2ncn3-c2ccccc2)cc1 ?
ASK1 primary: inactive; ULK1 inh: inactive

Results for Cc1ccc(-c2ccc(Nc3ncc4ccc(-c5cnn(C)c5)c(Cl)c4n3)cc2)cn1 ?
ASK1 primary: inactive; ULK1 inh: 44

Screening data deposited in PubChem by The Scripps Research Institute Molecular Screening Center.
